The values below come from PubChem BioAssay (EPA / NIEHS).

Several values for one entry are separate records, joined by “and”; a condition that tells them apart may be missing. Equal entries are not always repeated. Records with an inconclusive call do not appear. Some structures have more than one record in an assay (separate samples or runs), and their calls can disagree. Activity calls are given as the source filed them. The calls were made as follows, unless noted: active = hit-call score of the fitted dose curve at least 0.9, where 1 is the maximum; inactive = score below 0.9.

The subject of test [1] is SRY-box transcription factor 17 (SOX17) Protein Expression, Deisenroth Lab, SOX17 (gene 64321). Kind of test: CCTE_Deisenroth_DEVTOX-GLR_Endo_SOX17: CCTE's DevTox GLR-Endo Assay Evaluation of SRY-box transcription factor 17 (SOX17) Protein Expression, Deisenroth Lab (AID 2284413). In short, it runs like this: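 Seed RUES2-GLR cells 24 h; start endoderm differentiation; dose at 0 and 24 h (1 nM - 200 uM, 10 points); fix at 48 h, stain nuclei, image 5 fields/well; compute SOX17+/total cells vs 0.2% DMSO.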

For test [2], the system named is Brachyury (BRA) Protein Expression, TBXT (gene 6862). The experiment in a line: CCTE_Deisenroth_DEVTOX-GLR_Endo_BRA: CCTE's DevTox GLR-Endo Assay Evaluation of Brachyury (BRA) Protein Expression, Deisenroth Lab (AID 2284417). The gist of the method:
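Endpoint is the fraction of BRA reporter-positive cells over total nuclei, corrected by subtracting the 0.2% DMSO value. Chemicals (1 nM - 200 uM, 10 points) were dosed twice during 48 h differentiation of RUES2-GLR cells, read by imaging.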

Test [3] in a line: CCTE_Deisenroth_DEVTOX-GLR_Endo_CellCount: Viability Assessment in CCTE's DevTox GLR-Endo Assay, Deisenroth Lab (AID 2284420). In short, it runs like this:
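RUES2-GLR pluripotent cells seeded 24 h, then differentiated 48 h in defined media with two chemical exposures 24 h apart. Nuclei counted by high-content imaging; 10-point 1 nM–200 uM series; percent change versus 0.2% DMSO.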

Test [4] has as its system SRY-box transcription factor 17 (SOX17) Protein Expression, Deisenroth Lab, SOX17 (gene 64321). Kind of test: CCTE_Deisenroth_DEVTOX-GLR_Pluri_SOX17: CCTE's DevTox GLR-Pluri Assay Evaluation of SRY-box transcription factor 17 (SOX17) Protein Expression, Deisenroth Lab (AID 2284427; active = hit-call score of the fitted dose curve at least 0.9, where 1 is the maximum). The gist of the method:
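RUES2-GLR pluripotent cells were induced toward endoderm over 48 h and received two compound doses 24 h apart, in a 10-point series from 1 nM to 200 uM. The percentage of SOX17+ cells among total cells was measured by high-content imaging and reported minus the 0.2% DMSO control.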

Test [5] deals with SRY-box transcription factor 2 (SOX2) Protein Expression, Deisenroth Lab, SOX2 (gene 6657). Kind of test: CCTE_Deisenroth_DEVTOX-GLR_Pluri_SOX2: CCTE's DevTox GLR-Pluri Assay Evaluation of SRY-box transcription factor 2 (SOX2) Protein Expression, Deisenroth Lab (AID 2284428). The gist of the method: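 RUES2-GLR human pluripotent cells, two exposures 24 h apart over 48 h differentiation; 10-point series 1 nM - 200 uM. High-content imaging gives SOX2+ cells divided by cell count, reported as percent change versus 0.2% DMSO.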

Test [6] deals with Brachyury (BRA) Protein Expression, Deisenroth Lab, TBXT (gene 6862). Kind of test: CCTE_Deisenroth_DEVTOX-GLR_Pluri_BRA: CCTE's DevTox GLR-Pluri Assay Evaluation of Brachyury (BRA) Protein Expression, Deisenroth Lab (AID 2284429; active = hit-call score of the fitted dose curve at least 0.9, where 1 is the maximum). In short, it runs like this:
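An inducible fluorescent BRA reporter in RUES2-GLR cells tracks mesoderm differentiation. Compounds (10 concentrations, 1 nM - 200 uM) are dosed twice within a 48-h differentiation. The endpoint subtracts the 0.2% DMSO control from percent BRA+ cells.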

Test [7] deals with SRY-box transcription factor 2 (SOX2) Protein Expression, Deisenroth Lab, SOX2 (gene 6657). The experiment in a line: CCTE_Deisenroth_DEVTOX-GLR_Endo_SOX2: CCTE's DevTox GLR-Endo Assay Evaluation of SRY-box transcription factor 2 (SOX2) Protein Expression, Deisenroth Lab (AID 2284412; active = hit-call score of the fitted dose curve at least 0.9, where 1 is the maximum). In short, it runs like this: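 RUES2-GLR human pluripotent cells were seeded 24 h, then differentiated 48 h with two chemical exposures 24 h apart. Cells were fixed, nuclei stained and imaged by high-content microscopy. Endpoint is %SOX2+ cells over cell count, minus 0.2% DMSO control; 10-point series 1 nM–200 uM.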

Test [8] in a line: Tanguay_ZF_120hpf_BRN: Oregon State University Tanguay Lab 120 Hour Post-fertilization zebrafish Assay for Brain Region Malformation (AID 2284402). The gist of the method:
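Dechorionated wild-type Tropical 5D zebrafish embryos exposed statically from 6 to 120 hpf at 28C, one per well, 0.64% DMSO final. Brain malformation scored at 120 hpf by brightfield as present/absent; dead embryos not scored.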

The nature of test [9]: Tanguay_ZF_120hpf_TCHR: Oregon State University Tanguay Lab 120 Hour Post-fertilization zebrafish Assay for Touch Responsive (AID 2284403). The gist of the method:
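Dechorionated Tropical 5D wild-type zebrafish embryos, one per well from 6 hpf, were statically exposed to 120 hpf at 28 °C (0.64% DMSO). Touch response was scored present/absent at 120 hpf and not scored in dead larvae.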

The nature of test [10]: Tanguay_ZF_120hpf_ANY: Oregon State University Tanguay Lab 120 Hour Post-fertilization zebrafish Assay for Any Mortality and Malformation (AID 2284404). The gist of the method: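 Dechorionated Tropical 5D wild-type embryos, one per well from 6 hpf, static exposure in sealed, dark plates at 28C until 120 hpf, 0.64% DMSO final. Brightfield scoring of mortality and malformations as binary presence/absence, pooling 13 morphology endpoints.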

The nature of test [11]: CCTE_Padilla_ZF_Score.Craniofacial: CCTE's 144 Hour Post-fertilization zebrafish Assay Score for Craniofacial Malformation, Padilla Lab (AID 2284405). The gist of the method: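 Wild-type zebrafish embryos (with chorions), one per well in 10% Hanks', were dosed at 6–8 hpf in sealed plates and kept at 26C. They were rinsed at 5 dpf. At 6 dpf two blinded assessors scored craniofacial malformations by brightfield stereomicroscopy.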

The nature of test [12]: CCTE_Padilla_ZF_Score.Edema: CCTE's 144 Hour Post-fertilization zebrafish Assay Score for Edema Malformation, Padilla Lab (AID 2284406). In short, it runs like this:
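Wild-type zebrafish embryos, one per well in Hanks' solution, dosed at 6-8 hpf, sealed and reared at 26C on a 14:10 h cycle; rinsed on 5 dpf. At 6 dpf, blinded assessors scored edema by stereomicroscopy.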

A short description of test [13]: CCTE_Padilla_ZF_Score.Spine: CCTE's 144 Hour Post-fertilization zebrafish Assay Score for Spine Malformation, Padilla Lab (AID 2284407). In short, it runs like this: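 Wild-type zebrafish embryos, one per well in Hanks' solution, dosed at 6–8 hpf in sealed plates at 26C, 14:10 h light:dark; rinsed at 5 dpf. Two blinded assessors scored spinal defects by stereomicroscopy at 6 dpf; fitted versus DMSO.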

Test [14] can be described thus: CCTE_Padilla_ZF_Score.Swim_bladder: CCTE's 144 Hour Post-fertilization zebrafish Assay Score for Swim Bladder Malformation, Padilla Lab (AID 2284408). The gist of the method:
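Wild-type zebrafish embryos, one per well in 10% Hanks', dosed at 6–8 hpf, sealed, reared at 26C and rinsed at 5 dpf. Blinded assessors scored uninflated swim bladder by stereomicroscopy at 6 dpf, relative to DMSO.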

Test [15] in a line: CCTE_Padilla_ZF_Score.Position: CCTE's 144 Hour Post-fertilization zebrafish Assay Score for Position, Padilla Lab (AID 2284409). The gist of the method: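 Wild-type zebrafish embryos (with chorions) exposed singly from 6–8 hpf in sealed wells of Hanks' solution at 26C, rinsed at 5 dpf. At 6 dpf, blinded assessors scored abnormal water-column position by brightfield stereomicroscopy, relative to DMSO.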

Test [16] can be described thus: CCTE_Padilla_ZF_Score.Living: CCTE's 144 Hour Post-fertilization zebrafish Assay Score for Viability, Padilla Lab (AID 2284410).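 Also: larval death at 6 dpf judged by absent heartbeat or coagulation.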 The gist of the method: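 Wild-type zebrafish embryos were exposed singly from 6–8 hpf in sealed wells of Hanks' solution at 26C, then rinsed at 5 dpf. At 6 dpf, blinded assessors scored mortality (no heartbeat or coagulation) by stereomicroscopy, fitted against DMSO.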

Test [17] in a line: CCTE_Padilla_ZF_Score.General: CCTE's 144 Hour Post-fertilization zebrafish Assay Score for General Malformation, Padilla Lab (AID 2284411). In short, it runs like this: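 Wild-type zebrafish embryos were plated singly at 6-8 hpf in 10% Hanks' and exposed in sealed wells at 26C until rinsed on 5 dpf. At 6 dpf two blinded assessors scored mortality, hatching and malformations by stereomicroscopy; gain-of-signal versus DMSO.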

The nature of test [18]: CCTE_Padilla_ZF_Score.Tail: CCTE's 144 Hour Post-fertilization zebrafish Assay Score for Tail Malformation, Padilla Lab (AID 2284414). In short, it runs like this:
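Wild-type zebrafish embryos, one per well in 200 uL 10% Hanks', dosed at 6-8 hpf, sealed, and kept at 26 C on a 14:10 h light cycle. Chemical was rinsed out at 5 dpf. Blinded brightfield scoring of tail defects followed at 6 dpf.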

Test [19] is described as follows: CCTE_Padilla_ZF_Score.Blood_pooling: CCTE's 144 Hour Post-fertilization zebrafish Assay Score for Blood Pooling, Padilla Lab (AID 2284415). In short, it runs like this:
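Wild-type outbred zebrafish embryos, one per well in 10% Hanks', exposed from 6–8 hpf in sealed plates at 26C on 14:10 h light:dark, rinsed at 5 dpf. Blinded stereomicroscope scoring of blood pooling at 6 dpf; gain-of-signal versus DMSO.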

Test [20] is described as follows: CCTE_Padilla_ZF_Score.Any: CCTE's 144 Hour Post-fertilization zebrafish Assay Score for Any Mortality or Malformation, Padilla Lab (AID 2284416). The gist of the method: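 Wild-type zebrafish embryos with chorions, one per well in 10% Hanks' from 6–8 hpf, dosed in sealed plates at 26 C, 14:10 h light:dark; rinsed at 5 dpf; blinded scoring at 6 dpf for death or malformation, versus DMSO.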

In the case of `CC(O)CO` (configuration not stated), the molecule was classed as inactive in test [1], in [2], in [3], in [4], in [5] and in test [6].

On to `CC1=C(/C=C/C(C)=C/C=C/C(C)=C/C(=O)O)C(C)(C)CCC1`, for which the concentration at half-maximal activity (AC50) was 16 µM (active) in [7]; 0.102 µM (active) in test [1]; 8.08 µM (active) in test [2]; 4.43 µM (active) in test [3]; 14.1 µM (active) in [4]; 0.576 µM (active) in test [5]. Moreover, in test [6], the half-maximal activity concentration (AC50) is 12 µM (active).

On to `OCCC(F)(F)C(F)(F)C(F)(F)C(F)(F)C(F)(F)C(F)(F)C(F)(F)C(F)(F)F`, for which the molecule was classed as inactive in test [8], in [9], in test [10], in test [11], in test [12] and in test [13]. For the same molecule, the molecule was classed as inactive in test [14], in [15], in test [18], in test [19] and in test [20]. The half-maximal activity concentration (AC50) in test [16] is 78.3 µM (active); in test [17], 88.8 µM (active).

As for `C=C(C)C(=O)OCCC(F)(F)C(F)(F)C(F)(F)C(F)(F)C(F)(F)C(F)(F)F`, the molecule was called inactive in test [8], in [9], in test [10], in test [11], in test [12] and in test [13]. For the same molecule, the outcome in test [14], in [15], in test [16], in [17], in test [18] and in [19] was inactive. Also, the molecule was classed as inactive in test [20].

Turning to `OCCC(F)(F)C(F)(F)C(F)(F)C(F)(F)C(F)(F)C(F)(F)F`, the molecule was classed as inactive in [8], in test [9], in test [10], in test [13], in [15] and in test [16]. In addition, the outcome in [18] and in test [19] was inactive. Also, the half-maximal activity concentration (AC50) in [11] is 30.1 µM (active); in test [12], 16.5 µM (active); in test [14], 52.7 µM (active); in test [17], 2.19 µM (active); in test [20] it was 28.6 µM (active).

For the molecule `FC(F)(I)C(F)(F)C(F)(F)C(F)(F)C(F)(F)C(F)(F)I`, the concentration at half-maximal activity (AC50) was 34.5 µM (active) and 26.6 µM (active) in [11]; 19.1 µM (active) and 5.34 µM (active) in test [12]; 6.93 µM (active) in test [13]; 10.9 µM (active) and 8.3 µM (active) in test [14]; 28 µM (active) and 4 µM (active) in [15]; 88.8 µM (active) in test [16]. Further, the AC50 was 15.6 µM (active) and 5.69 µM (active) in test [17]; 28.6 µM (active) and 3 µM (active) in test [19]; 10 µM (active) and 3.34 µM (active) in test [20]. Further, the molecule was classed as inactive in [13], in [16] and in test [18].

For `C[C@@H]1C[C@H]2[C@@H]3CCC4=CC(=O)C=C[C@]4(C)[C@@]3(F)[C@@H](O)C[C@]2(C)[C@@]1(O)C(=O)COP(=O)(O)O`, the outcome in [7], in test [1], in test [2], in test [3], in test [4] and in test [5] was inactive. Also, the molecule was classed as inactive in test [6].

In the case of `NCC(F)(F)C(F)(F)C(F)(F)C(F)(F)C(F)(F)C(F)(F)C(F)(F)F`, the outcome in test [11], in test [12], in test [13], in [14], in [15] and in test [16] was inactive. Moreover, the outcome in test [17], in [18], in test [19] and in [20] was inactive.

On to `CCCCCCCCCCCCCC[N+](C)(C)C`, for which the result in test [17] was inactive.
